According to PubChem BioAssay (NCI):
Compounds without any hit were thinned out: in the full panel of roughly 79,000, 15% have a hit. A number with no mark means an inactive call. Active and inactive are the calls of the source. Rule as the data show it: active = growth inhibition above about 70%; inactive = the rest.

Assays:
[1] = NCI Yeast Anticancer Drug Screen. Data for the rad52 strain (AID 147);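 also: 0% = growth of vehicle-treated control cultures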; conditions: S. cerevisiae rad52 mutant growth inhibition, stronger effect = higher value
How it was run: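 Vehicle-treated cultures served as the reference for growth inhibition of compound-exposed yeast bearing a DNA repair mutation.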

[2] = NCI Yeast Anticancer Drug Screen. Data for the wt1 strain (AID 149);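 also: 0% = growth of vehicle-treated wt1 cultures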; conditions: S. cerevisiae wt1 strain (SPY 50644) growth inhibition, stronger effect = higher value
How it was run: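 Yeast wt1 strain exposed to compounds; growth inhibition measured relative to vehicle-treated controls.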

[3] = NCI Yeast Anticancer Drug Screen. Data for the mgt1 strain (AID 153); conditions: S. cerevisiae mgt1 mutant growth inhibition, stronger effect = higher value
How it was run: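 mgt1 strain exposed; growth vs vehicle control recorded as inhibition.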

[4] = NCI Yeast Anticancer Drug Screen. Data for the rad50 strain (AID 155);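 also: 0% = growth of vehicle-only cultures of the same strain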; conditions: S. cerevisiae rad50 strain growth inhibition, stronger effect = higher value
How it was run: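 Yeast carrying a defined DNA repair defect were exposed to test compounds, and growth was compared with vehicle-treated controls to give percent inhibition.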

[5] = NCI Yeast Anticancer Drug Screen. Data for the mec2-1 strain (AID 157); conditions: S. cerevisiae mec2-1 strain, stronger effect = higher value
How it was run: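 Vehicle-treated cultures served as reference for growth inhibition of compound-exposed mec2-1 yeast.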

[6] = NCI Yeast Anticancer Drug Screen. Data for the rad14 strain (AID 159);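 also: 0% = growth of vehicle-treated control cultures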; conditions: S. cerevisiae rad14 strain growth inhibition, stronger effect = higher value
How it was run: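 Yeast cells carrying a defined DNA-repair defect were exposed to compounds, and growth inhibition was calculated relative to vehicle-treated control cultures.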

[7] = NCI Yeast Anticancer Drug Screen. Data for the sgs1 mgt1 strain (AID 161);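 also: 0% = growth of cultures given vehicle only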; conditions: S. cerevisiae sgs1 mgt1 strain, stronger effect = higher value
How it was run: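 Genetically altered yeast, compound exposure, growth inhibition relative to vehicle.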

[8] = NCI Yeast Anticancer Drug Screen. Data for the CLN2oe strain (AID 163);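 also: 0% = growth of vehicle-only control cultures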; conditions: S. cerevisiae CLN2oe strain, stronger effect = higher value
How it was run: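 Inhibition relative to vehicle-treated yeast is reported. Cells: strain with genetic alteration in cell-cycle control, grown with compound.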

[9] = NCI Yeast Anticancer Drug Screen. Data for the cln2 rad14 strain (AID 165);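 also: 0% = growth equal to vehicle treated cultures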; conditions: S. cerevisiae cln2 rad14 strain, stronger effect = higher value
How it was run: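 Each compound was tested on cln2 rad14 yeast. Inhibition of growth was calculated against vehicle-exposed controls.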

[10] = NCI Yeast Anticancer Drug Screen. Data for the bub3 strain (AID 167); conditions: S. cerevisiae bub3 mutant strain, stronger effect = higher value
How it was run: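 Compounds were applied to a genetically altered yeast strain carrying a cell-cycle control defect. Growth inhibition was scored against vehicle-treated controls.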

[11] = NCI Yeast Anticancer Drug Screen. Data for the wt2 strain (AID 169);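 also: 0% = growth of vehicle-treated yeast cultures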; conditions: S. cerevisiae wt2 strain growth inhibition, stronger effect = higher value
How it was run: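 Inhibition of yeast growth was determined after compound treatment, normalised to controls receiving only vehicle.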

[12] = NCI Yeast Anticancer Drug Screen. Data for the mlh1 strain (AID 171);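 also: 0% = growth of vehicle-treated control cultures of the same strain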; conditions: S. cerevisiae mlh1 strain growth inhibition, stronger effect = higher value
How it was run: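 Vehicle-normalised growth inhibition of a repair- or checkpoint-altered yeast strain following compound treatment.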

[13] = NCI Yeast Anticancer Drug Screen. Data for the sgs1 strain (AID 173);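 also: 0% = growth of vehicle-only control cultures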; conditions: S. cerevisiae sgs1 mutant, stronger effect = higher value
How it was run: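 Screen format: yeast with repair or checkpoint alterations, compound exposure, growth read relative to vehicle.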

[14] = NCI Yeast Anticancer Drug Screen. Data for the mlh1 rad18 strain (AID 175); conditions: S. cerevisiae mlh1 rad18 strain growth inhibition, stronger effect = higher value
How it was run: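 Vehicle-treated cultures served as the reference for growth inhibition in a yeast strain carrying DNA damage repair alterations exposed to each compound.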

[15] = NCI Yeast Anticancer Drug Screen. Data for the rad18 strain (AID 177); conditions: S. cerevisiae rad18 mutant growth inhibition, stronger effect = higher value
How it was run: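 Test articles were incubated with altered yeast defective in DNA damage repair. Results are given as inhibition of growth versus vehicle.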

[16] = at 5.0 µM (retest, dose inferred, filed as 0.5)
[17] = at 50.0 µM (retest, dose inferred, filed as 5.0)

## CC(=O)Nc1ccc(/C=C(\C#N)c2ccc(C)cc2)cc1
[1]; at 1.2 µM
  growth inhibition: -10%
[1]; at 3.7 µM
  growth inhibition: 0%
[1]; at 11.0 µM
  growth inhibition: -5%
[1]; at 33.0 µM
  growth inhibition: -2%
[1]; at 100.0 µM
  growth inhibition: 1%
[2]; at 1.2 µM
  growth inhibition: 0%
[2]; at 3.7 µM
  growth inhibition: -2%
[2]; at 11.0 µM
  growth inhibition: -6%
[2]; at 33.0 µM
  growth inhibition: -6%
[2]; at 100.0 µM
  growth inhibition: 1%
[3]; at 1.2 µM
  growth inhibition: -6%
[3]; at 3.7 µM
  growth inhibition: -16%
[3]; at 11.0 µM
  growth inhibition: -17%
[3]; at 33.0 µM
  growth inhibition: -10%
[3]; at 100.0 µM
  growth inhibition: -13%
[4]; at 1.2 µM
  growth inhibition: -25%
[4]; at 3.7 µM
  growth inhibition: -23%
[4]; [16]
  growth inhibition: 30%
[4]; at 11.0 µM
  growth inhibition: -23%
[4]; at 33.0 µM
  growth inhibition: -13%
[4]; [17]
  growth inhibition: 93% (active)
[4]; at 50.0 µM
  growth inhibition: 28.4%
[4]; at 100.0 µM
  growth inhibition: -1%
[5]; at 1.2 µM
  growth inhibition: -16%
[5]; at 3.7 µM
  growth inhibition: -23%
[5]; [16]
  growth inhibition: 40%
[5]; at 11.0 µM
  growth inhibition: -22%
[5]; at 33.0 µM
  growth inhibition: -33%
[5]; [17]
  growth inhibition: 95% (active)
[5]; at 50.0 µM
  growth inhibition: 18.7%
[5]; at 100.0 µM
  growth inhibition: -30%
[6]; at 1.2 µM
  growth inhibition: 1%
[6]; at 3.7 µM
  growth inhibition: -9%
[6]; at 11.0 µM
  growth inhibition: -5%
[6]; at 33.0 µM
  growth inhibition: 4%
[6]; at 100.0 µM
  growth inhibition: 1%
[7]; [16]
  growth inhibition: -12%
[7]; [17]
  growth inhibition: 45%
[7]; at 50.0 µM
  growth inhibition: 24.6%
[8]; at 1.2 µM
  growth inhibition: -3%
[8]; at 3.7 µM
  growth inhibition: -1%
[8]; at 11.0 µM
  growth inhibition: -3%
[8]; at 33.0 µM
  growth inhibition: 8%
[8]; at 100.0 µM
  growth inhibition: 20%
[9]; [16]
  growth inhibition: 63%
[9]; [17]
  growth inhibition: 2%
[9]; at 50.0 µM
  growth inhibition: 19.2%
[10]; at 1.2 µM
  growth inhibition: -27%
[10]; at 3.7 µM
  growth inhibition: -21%
[10]; [16]
  growth inhibition: -11%
[10]; at 11.0 µM
  growth inhibition: -12%
[10]; at 33.0 µM
  growth inhibition: 7%
[10]; [17]
  growth inhibition: 39%
[10]; at 50.0 µM
  growth inhibition: 63.7%
[10]; at 100.0 µM
  growth inhibition: -16%
[11]; at 1.2 µM
  growth inhibition: -1%
[11]; at 3.7 µM
  growth inhibition: 9%
[11]; at 11.0 µM
  growth inhibition: 6%
[11]; at 33.0 µM
  growth inhibition: 5%
[11]; at 100.0 µM
  growth inhibition: 0%
[12]; at 1.2 µM
  growth inhibition: -20%
[12]; at 3.7 µM
  growth inhibition: -21%
[12]; at 11.0 µM
  growth inhibition: -18%
[12]; at 33.0 µM
  growth inhibition: -6%
[12]; at 100.0 µM
  growth inhibition: -10%
[13]; at 1.2 µM
  growth inhibition: -21%
[13]; at 3.7 µM
  growth inhibition: -19%
[13]; at 11.0 µM
  growth inhibition: -23%
[13]; at 33.0 µM
  growth inhibition: -13%
[13]; at 100.0 µM
  growth inhibition: -17%
[14]; [16]
  growth inhibition: 34%
[14]; [17]
  growth inhibition: 97% (active)
[14]; at 50.0 µM
  growth inhibition: 24.6%
[15]; at 1.2 µM
  growth inhibition: -18%
[15]; at 3.7 µM
  growth inhibition: -9%
[15]; at 11.0 µM
  growth inhibition: -17%
[15]; at 33.0 µM
  growth inhibition: -3%
[15]; at 100.0 µM
  growth inhibition: -16%
